# mHTT CaM bind: disrupts binding of mutant huntingtin to calmodulin; P42858; AlphaScreen His-mHTT/GST-CaM binding, luminescence; inhibition, % at 15 µM; 190,000 tested, 3.6% active;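 note: 0% = both proteins with DMSO and 100% = one protein alone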
# Pf apPOL block: Pf-apPOL DNA polymerase inhibition; 210,000 tested, 0.25% active; AID 1794808; Recombinant Pf-apPOL, molecular beacon fluorescence, 1.5 h; inhibition, % at 10 µM
# An asterisk follows results filed as active; i = inactive; / = not tested or not shown; ! = a repeat was not active. This excerpt belongs to a sample that is enriched for hits. Cut-off read from the data, not from the text of the source: active = inhibition above about 50%; inactive = the rest.
SMILES,mHTT CaM bind,Pf apPOL block
O=C(Nc1ccccc1F)N1CCC(c2cnn(-c3cccc(F)c3)c2)CC1,-17,1
O=C(c1ccc(N2CCc3ccccc32)c([N+](=O)[O-])c1)N1CCC2(CC1)OCCO2,77*,-6
COCCn1cc2c3c(cccc31)CN(C(=O)Nc1cccc(F)c1)CC2,3,1
CCc1cc(SC#N)cc(CC)c1N1C(=O)C=CC1=O,22,-5
CSC1=NC(=Cc2ccccc2Cl)C(=O)N1N(C)C,/,-10
Cn1nc(COCc2ccccc2F)c2c1CCN(C(=O)c1ccccc1)C2,7,-4
COc1nn(C)cc1C(=O)Nc1nnc(-c2csc(C)n2)o1,58*,0
Cn1c(SCc2ccc(Br)cc2)nnc1-c1ccccc1O,6,4
O=C1C(=Cc2cccc(F)c2)Oc2c1ccc(O)c2CN1CCCC1,1,-9
COc1ccc(C=C2Oc3c(ccc4c3CN(c3ccc5c(c3)OCO5)CO4)C2=O)cc1OC,59*,6
Clc1ccc2c(c1)C1CC(c3cccnc3)=NN1C1(CCCCC1)O2 (centres undefined),51*,-23
N#Cc1c(C(F)(F)F)cc(-c2cccs2)nc1SCC(=O)Nc1ccccc1,-13,12
COc1ccc(N2C(=O)C3CCCN3C2c2ccccc2OC)cc1 (centres undefined),-7,22
CCCC(=O)Nc1ccc2c(c1)OCCO2,-2,3
O=[N+]([O-])c1cc(Nc2ccccc2)c(C=Nc2ccccc2)c([N+](=O)[O-])c1,51*,3
COc1cccc(CC(=O)N2CCC3(CC2)Nc2cc(OC)ccc2-n2cccc23)c1,92*,-6
COc1ccc2oc(=Nc3ccc(C#N)cc3)c(C(=O)NC(C)=O)cc2c1,4,-2
Nc1ccc(-c2nc3ccc(-c4ccc5nc(-c6ccc(N)cc6)[nH]c5c4)cc3[nH]2)cc1,100*,-3
O=C(CN1CCN(c2ccc(F)cc2)CC1)Nc1cccnc1Cl,0,0
O=S(=O)(c1ccc(-c2csc(=Nc3ccccc3)n2CCCO)cc1)N1CCCCC1,51*,0
CC1=NN(C(=O)CCc2ccccc2)C(O)(c2ccc(Br)cc2)C1 (centres undefined),54*,1
CCOc1ccc2nc(C)cc(Nc3ccc(N4CCOCC4)cc3)c2c1,25,-3
O=C(c1cccc(Cl)c1)N1CCC(C(=O)N2CCN(Cc3ccccc3)CC2)CC1,10,0
COc1ccccc1C1NC(=O)C(=O)C1=C(O)c1ccc(Br)cc1 (centres undefined),-1,-4
CC(C)CC(=O)N1CCC(Cc2nnc(-c3ccccc3)o2)CC1,-2,-6
SMILES,mHTT CaM bind,Pf apPOL block
O=C(Nc1cc(Cl)cc(Cl)c1)N1CCCN(Cc2ccccc2)CC1,/,-11
O=C1c2ccccc2C(=O)c2c1oc1c3c(ccc21)OCN(CC1CCCO1)C3 (centres undefined),40,10
COc1cc(-c2ccc(O)cc2)cc(=O)c2c(C)oc(C)c12,42,0
Cn1ccc2c(N3CCCCCCC3)cc3c(c21)C1CCC3O1 (centres undefined),71*,0
COc1ccc(NC(=O)CSc2nccn2C)cc1,-2,4
COCCNC(=O)c1ccc2c(c1)nc1n2CCC(C)C1 (centres undefined),-1,-6
COc1ccc2c(c1)N1CCN(c3ccccc3F)CC1C(C(=O)NC1CC1)C2 (centres undefined),39,-3
O=C(c1ccc(Cl)c(Cl)c1)N1CCC(=O)N([C@H](COCc2ccccc2)Cc2ccccc2)CC1,100*,-4
COc1ccc(NC(=O)N2CCc3nc[nH]c3C2)c(OC)c1,13,73*
O=C(NCCN1CCCC1)c1cc2n(n1)CCCN(Cc1ccccc1)C2=O,11,-6
COC(=O)C12CC3CC(CC(NC(=O)c4ccc(=O)oc4)(C3)C1)C2,14,66*
CC(NC(=O)CSc1nc2ccccc2s1)c1ccccc1 (centres undefined),-6,2
CCCCC[C@@H](C)N1C[C@@H](COCc2ccccc2)Oc2cc(N3CCC[C@H]3C(N)=O)ccc2S1(=O)=O,43,-1
COc1ccccc1NC(=O)CN1CCC2(CC1)N=C(c1cccc(C)c1)C(=O)N2,50*,4
CCOC(=O)Oc1cc2oc(=O)sc2cc1Br,22,7
Cn1cc(CN2CCC(C(=O)NCCc3ccco3)CC2)c2cc(Cl)ccc21,37,-1
COc1cc2c(cc1OC)CN(Cc1ccc(Cl)c(Cl)c1)CC2,55*,-1
CC(C)C(=O)Nc1nnc(C2CC(=O)N(c3ccc(S(C)(=O)=O)cc3)C2)o1 (centres undefined),19,-4
O=C(CN1CCCC1)N1N=C(c2ccccc2)CC1c1ccc2c(c1)OCO2 (centres undefined),99*,4
Clc1ccc(N2COc3cc4c(cc3C2)OCO4)cc1,12,-8
N#Cc1nc(COc2ccc(Br)cc2)oc1N1CCCCC1,51*,-3
CCCN1CCN(C(=O)c2cccc(C3CCCN(C(=O)NC)C3)c2)CC1 (centres undefined),-5,-3
Cc1ccc(-c2noc(C3CCN(CC(=O)Nc4cccc(Cl)c4C)CC3)n2)cc1,-6,0
CC(C)(C)OC(=O)CC1CCCN1 (centres undefined),3,-8
Brc1ccc2ncnc(N3CCCC3)c2c1,-2,-2
SMILES,mHTT CaM bind,Pf apPOL block
O=C(Nc1ccccc1[N+](=O)[O-])c1ccc(Cl)c(S(=O)(=O)NCc2ccco2)c1,29,54*
COc1cc(/C=C2\C(=O)ON=C2C)cc(Br)c1OCc1ccccc1F,64*,-4
NNC(=O)Nc1ccc(Cc2ccc(NC(=O)NN)cc2)cc1,2,-12
COc1cc2c(C)[nH]c(=O)c(CC(=O)Nc3ccccc3)c2cc1OC,65*,-3
O=C1c2cccnc2C(=O)N1Cc1ccc(Cl)cc1,14,-5
Cc1ccc(-c2nc3sccn3c2NC(=O)c2ccc(Cl)cc2)cc1,58*,-4
CCCN1C(=O)/C(=C2/SC(=N)NC2=O)c2cc(Br)ccc21,5,-1
COc1ccc(NC(=O)CSc2cccc3cccnc23)cc1,53*!,-7
CCCC(=O)N1CCc2c(c(-c3nc(C)no3)nn2C)C1,5,-3
CCOc1ccc(N=C2NC(=O)/C(=C\c3ccc(OC)c(OC)c3)S2)cc1,8,-3
Fc1ccc(-c2csc(Nc3ccc(Cl)cc3)n2)cc1,97*,-1
CC1=NN(c2cccc(Cl)c2)C(=O)/C1=C/c1ccc(F)cc1,8,7
CCc1ccccc1NC(=O)C1CC(=O)N(CCc2c[nH]c3ccc(Cl)cc23)C1 (centres undefined),88*,-3
Cc1ccnc(N2CCC(C(=O)NCCCN(C)Cc3ccccc3)CC2)n1,-2,-1
O=C(Nc1cc(-c2ccc(F)cc2)[nH]n1)c1ccc([N+](=O)[O-])cc1,20,0
c1coc(CN2COc3cc4c(cc3C2)OCN(Cc2ccco2)C4)c1,3,/
O=c1cc(C(F)(F)F)[nH]n1-c1ccccc1,/,6
O=C(Nc1nc2ccc(Br)cc2s1)c1ccc([N+](=O)[O-])cc1Cl,15,1
CCc1ccccc1Nc1nc(-c2ccccn2)cs1,99*,-2
COc1ccc(-n2nc3c(c2NC(=O)C(C)(C)C)CS(=O)(=O)C3)cc1,0,-1
O=C1CSC(c2ccccc2Br)N1c1ccccc1F (centres undefined),-8,-5
CC(C)CCNC(=O)c1cc2n(n1)CCCN(Cc1ccc(F)cc1)C2=O,8,3

# Screening data as filed in PubChem.
